aSyn UTR act – Activators via SNCA 5'UTR binding, MLPCN; alpha-synuclein 5'UTR reporter, activators screen; activity score, % (tested at 7.5 µM), hits read low; 300,000 compounds, 7.1% hits; AID 1814; in the data active means activity score below about -60%
* = called active by the depositor. The list is a sample of the results.

Screening CCOc1ccc(N=NC2C(=O)N(C(N)=S)N=C2C)cc1 (centres undefined) returned aSyn UTR act -142*.
CNc1ccc(/C=C/C(=O)c2ccc3c(c2)OCCO3)cc1[N+](=O)[O-] was read as aSyn UTR act -64*.
For Cc1ccc(NC(=O)c2cc(=O)c3ccccc3o2)cc1 the results were aSyn UTR act -190*.
Screening COc1cc(C(=O)N2CCN(c3cc(Cl)ccc3Cl)CC2)cc(OC)c1OC returned aSyn UTR act 89.
For O=C(N/N=C/c1ccc(O)cc1O)c1ccc(CN2C(=O)c3cccc4cccc2c34)cc1 the results were aSyn UTR act 62.
Oc1cccc(/C=N/Nc2ccc(Cl)nn2)c1 was read as aSyn UTR act -171*.
`O=c1cc(COc2ccccc2[N+](=O)[O-])nc2sccn12` gave aSyn UTR act -83*.
Cc1cnc(C(=O)Nc2ccc(F)c(F)c2)cn1 was read as aSyn UTR act -133*.
Screening COc1ccc(NC2CC(=O)N(C(C)C)C2=O)cc1 (centres undefined) returned aSyn UTR act -150*.
Clc1cccc(/C=N/Nc2ncnc3ccccc23)c1 was read as aSyn UTR act -198*.
For Cc1ccc(OCC(=O)O/N=C(\N)c2ccncc2)c(C)c1 the results were aSyn UTR act -182*.
For Cc1cc2ncc(S(C)(=O)=O)c(N)n2n1 the results were aSyn UTR act 60.
Screening CC(=O)Nc1ccc(N/C=C/C(=O)c2ccccc2)cc1 returned aSyn UTR act -255*.
`O=C(N/N=C/c1ccc([N+](=O)[O-])s1)c1cccc(Br)c1` gave aSyn UTR act 67.
`CCCCOc1ccc(/C(N)=N/O)cc1` gave aSyn UTR act -73*.
`Cc1ccc2cccc(OCCCOc3ccccc3F)c2n1` gave aSyn UTR act -74*.
CCN1CCN(c2ccc(NC(=O)c3ccccc3F)cc2Cl)CC1 was read as aSyn UTR act -136*.
O=C(Nc1c(Cl)cccc1Cl)c1ccc(-c2ccccc2)cc1 was read as aSyn UTR act -66*.
CN1CCN(/N=C/c2ccc(OCc3ccccc3)cc2)CC1 was read as aSyn UTR act -73*.
Cn1ncc(Cl)c1C(=O)Nc1ccc(Cl)cn1 was read as aSyn UTR act -114*.
O=C(N/N=C\C=C\c1ccc([N+](=O)[O-])o1)c1cccs1 was read as aSyn UTR act -63*.
Screening Cc1cccc(-c2cc3nc4c(c(NCc5ccco5)n3n2)CCCC4)c1 returned aSyn UTR act -93*.
Screening O=C(CCSc1ccccc1)Nc1ccccc1Br returned aSyn UTR act -91*.
Cc1ccc(O)c(NC(=O)c2noc3c2CCCCC3)c1 was read as aSyn UTR act -184*.
For O=C(c1ccco1)N1CCCC(Nc2ccc3c(c2)OCCO3)C1 (centres undefined) the results were aSyn UTR act -79*.
CSc1nsc(SCC(=O)Nc2ccc(F)cc2F)n1 was read as aSyn UTR act -101*.
`Cc1cc(NC(=O)c2cc(C3CC3)on2)no1` gave aSyn UTR act -96*.
For Cc1csc(NC(=O)c2cnccn2)n1 the results were aSyn UTR act -105*.
`CC1CCN(C(=O)Nc2ccc3nsnc3c2)CC1` gave aSyn UTR act -126*.
Screening CCC(=O)c1ccc(OCC(O)Cn2nnc3ccccc32)cc1 (centres undefined) returned aSyn UTR act -74*.
For O=C(Cc1cccc2ccccc12)Nc1ccc2c(c1)C(=O)NC2=O the results were aSyn UTR act -65*.
`COc1ccc(F)cc1CN1CCN(c2ncnc3scc(-c4ccccc4)c23)CC1` gave aSyn UTR act 98.
Screening Nc1nc(CSc2nc3ccccc3[nH]2)cs1 returned aSyn UTR act -76*.
Screening Nc1nc(COc2ccccc2C=O)nc(Nc2ccccc2)n1 returned aSyn UTR act -119*.
`C=CCN(C(=O)CN1CCCCC1)c1nc(-c2ccccc2)cs1` gave aSyn UTR act -110*.
For CCCCN=C1NN=C(c2cccc([N+](=O)[O-])c2)CS1 the results were aSyn UTR act -68*.
`CCCN(CCC)c1ccc(/C=C/c2ccc3cc(OCC)ccc3n2)cc1` gave aSyn UTR act -112*.
`CC(C)OC(=O)c1cc2ccccc2oc1=O` gave aSyn UTR act -66*.
Screening CCCCC(=O)Nc1ccc2c(c1)nc1n2CCSC1 returned aSyn UTR act -84*.
For COc1cc(CNc2ccccc2SC)ccc1O the results were aSyn UTR act -72*.
For O=C(CCN1C(=O)/C(=C/c2ccccc2Cl)SC1=S)NC1C=CS(=O)(=O)C1 (centres undefined) the results were aSyn UTR act -71*.
COc1ccccc1C(=O)N/N=C/c1ccc2c(c1)OCO2 was read as aSyn UTR act -173*.
Cn1nccc1C(=O)Nc1sc2c(c1C#N)CCCC2 was read as aSyn UTR act -100*.
CC(C(Sc1ccccc1N)c1ccccc1)[N+](=O)[O-] (centres undefined) was read as aSyn UTR act -83*.
O=C(Nc1cc([N+](=O)[O-])ccc1F)c1cccs1 was read as aSyn UTR act -70*.
Cc1ccc(NC(=O)C(=O)Nc2ccc(C)cn2)nc1 was read as aSyn UTR act -66*.
`COc1ccc(C)cc1NC(=O)c1nnn(Cc2cccc(C(F)(F)F)c2)c1N` gave aSyn UTR act 55.
For Cc1nnc(Oc2ccccc2F)c2ccccc12 the results were aSyn UTR act -94*.
For COc1ccc(NC(=O)c2cc3ccccc3o2)cc1 the results were aSyn UTR act -152*.
For Cc1ccc(C(=O)NCCc2csc(C)n2)cc1 the results were aSyn UTR act -81*.
`O=C(Cc1nc2ccccc2s1)c1ccc(O)cc1O` gave aSyn UTR act -147*.
Screening COCCNc1c(-c2ccc(OC)cc2)nc2ccc(Cl)cn12 returned aSyn UTR act -117*.
c1ccc(SCc2nc3ccccc3[nH]2)nc1 was read as aSyn UTR act -75*.
`O=C(Nc1cccc(-c2ccc(N3CCCCC3)nn2)c1)C(F)(F)F` gave aSyn UTR act 96.
`Clc1ccc(-c2ccc(CNCC3CCCO3)o2)cc1` (centres undefined) gave aSyn UTR act -67*.
Screening COc1ccc(N/C=C2\CCc3ccccc3C2=O)cc1 returned aSyn UTR act 94.
For CCN1C(=O)/C(=C/C=C2\C=CN(CC)c3ccccc32)SC1=S the results were aSyn UTR act -80*.
O=C(/C=C/c1ccccc1Cl)NCCc1ccccc1 was read as aSyn UTR act -176*.
For Nc1ccc2oc(=O)c3ccccc3c2c1 the results were aSyn UTR act -174*.
c1cc2c(cc1C1=NNC(=NC3CC3)SC1)OCCO2 was read as aSyn UTR act 111.
`Cc1cccc(/C(N)=N/OC(=O)Cc2ccccc2)c1` gave aSyn UTR act -142*.
For CC1CCN(c2ccc(C(=O)NCCc3ccccc3)cn2)CC1 the results were aSyn UTR act -105*.
`c1ccc(-c2nc3c(ccc4ccccc43)[nH]2)nc1` gave aSyn UTR act -157*.
Screening COCCNC(=O)c1noc2c1CCc1cc(OC)ccc1-2 returned aSyn UTR act -98*.
`Cc1cc(C(=O)CSc2nnnn2C)c(C)n1-c1cccc(F)c1` gave aSyn UTR act -131*.

From PubChem BioAssay
